40 compounds from PubChem BioAssay (Tox21) can be followed below.

Records with an inconclusive call do not appear. Calls of active or inactive are those of the source. Calls follow the shape of the dose curve; as a rule, active = well fitted cell-killing curve with a large enough effect in the repeat runs; inconclusive = weak or mixed curves, or effect the other way; inactive = flat fitted curve, though single readings scatter.
% is scaled to controls: 0 for no effect and ±100 for the full control effect; potency is read from the fitted curve at half-maximal effect.

This assay can be described thus: cAMP Responsive Elements (CRE) small molecule antagonists, cell-based qHTS assay: qHTS cell viability counter screen (AID 2060913). Also: nearly all actives have a fitted effect of over 40% in size. Conditions: CRE-bla HEK293T viability, CellTiter-Glo luminescence, 5 h; series mostly up to 92.4 µM; viability change, negative = cytotoxic: at the top concentration. From the text:
U.S. Tox21 Program National Center for Advancing Translational Sciences [NCATS] Division of Preclinical Innovation [DPI] U.S. Environmental Protection Agency [EPA] National Institutes of Environmental Health Sciences [NIEHS] National Toxicology Program [NTP] U.S. Food and Drug Administration [FDA] Tox21 Assay Overview: CREB (cyclic-AMP Responsive Element Binding Protein) is a cellular transcription factor. It binds to certain DNA sequences called cAMP Responsive Elements (CRE) and regulates the transcription of the genes. […] This cell line can be used to find agonists/antagonists of the cyclic AMP signaling pathway. The activation of the report gene under culture conditions can be detected by fluorescence intensity. This cell line has been used to screen the Tox21 10K compound library to identify agonists that induce oxidative stress. The cytotoxicity of the Tox21 compound library against the CRE-bla cell line was tested in parallel by measuring the cell viability using CellTiter-Glo assay (Promega, Madison, WI) in the same wells.
Tox21 Assay Protocol Summary: CRE-bla Hek 293T cells were suspended in assay medium (DMEM containing 10% dialyzed FBS, 0.1 mM NEAA, 1 mM sodium pyruvate and 25 mM HEPES) and dispensed at 2,000 cells/4 uL /well into 1536-well black wall/clear bottom plates using a Multidrop Combi (ThermoFisher Scientific, Waltham, MA) dispenser. After the assay plates were incubated at 37 C/5% CO2 for 18 hrs, 23 nL of compounds dissolved in DMSO, positive controls or DMSO only was transferred to the assay plate by a pintool workstation (Kalypsys, San Diego, CA), followed by addition of 1 uL of 1.25uM NKH477 (0.25 uM as final concentration) in assay medium using a Flying Reagent Dispenser (Aurora Discovery, San Diego, CA). The plates were incubated at 37 C and 5% CO2 for 3 hrs. Then 1 uL of LiveBLAzer B/G FRET substrate (Invitrogen, Carlsbad, CA) was added to each well using Bioraptr Flying Reagent Dispenser (FRD, Aurora Discovery, San Diego, CA). The plates were incubated at room temperature for 2 h, then fluorescence intensities were measured using an Envision plate reader (PerkinElmer, Shelton, CT) at Excitation 405nm, Emission 460nm and 530nm. The % activity was determined from the ratio of 460nm/530nm. For cell viability readout that measures cytotoxicity, 4 uL /well of CellTiter-Glo reagent was added into the assay plates using Bioraptr FRD. After 30 min incubation at room temperature, the luminescence intensity in the assay plates was measured using a ViewLux (PerkinElmer, Shelton, CT) plate reader.
In general terms: Quantitative high-throughput screening tests each substance at several concentrations.
With `CCCCOC(=O)CCC(=O)OCCCC`, the “viability change, negative = cytotoxic” value is 2.1% (inactive). As for `Nc1ccc([As](=O)(O)O)cc1`, the Potency result was “inactive”.

In the case of `CC(Cc1ccc(OCC(=O)O)cc1)NCC(O)c1csc(C(F)(F)F)n1` (stereo not given), the “viability change, negative = cytotoxic” value is -1.59% (inactive). On the same count and under the same terms, the result for `Fc1ccc(C2(Cn3cncn3)OC2c2ccccc2Cl)cc1` (stereo not given) reads -8.02% (inactive).

`CN(C)[C@@H]1C(=O)C(C(N)=O)=C(O)[C@@]2(O)C(=O)C3=C(O)c4c(O)cccc4[C@@](C)(O)[C@H]3C[C@@H]12`: the Potency entry is “inactive”. For the compound `CCOC(=O)OC1=C(c2cc(C)ccc2C)C(=O)NC12CCC(OC)CC2` (stereo not given), the “viability change, negative = cytotoxic” value is 9.07% (inactive). As to `Cc1ccccc1N`, the Potency result was “inactive”.

Regarding `Cc1cc(Cl)ccc1N`, the Potency result is “inactive”. Consider `Nc1ccc(N=Nc2ccccc2)cc1`, for which the “viability change, negative = cytotoxic” value was 0.15% (inactive).

Regarding `O=C(CCl)NCO`, the “viability change, negative = cytotoxic” value is 4.02% (inactive). On the same count and under the same terms, the result for `CCNc1nc(NCC)nc(SC)n1` reads -0.333% (inactive); that for `CC(C)[N+](=O)[O-]`, 8.99% (inactive); that for `CCC(C)Cl` (stereo not given), 3.37% (inactive). On the same count and under the same terms, with `NC(=O)CI` the figure was 2.29% (inactive); with `II`, -15.9% (inactive); with `CC1(C)[C@H](C=C(Cl)Cl)[C@@H]1C(=O)O[C@@H](C#N)c1cccc(Oc2ccccc2)c1`, -2.95% (inactive). As for `CC(C)(c1ccc(O)c(-c2ccccc2)c1)c1ccc(O)c(-c2ccccc2)c1`, the Potency was 61.1 µM (active). `CC(C)C1(C)N=C(c2ncccc2C(=O)O)NC1=O` (stereo not given): the “viability change, negative = cytotoxic” value is 0.751% (inactive). Consider `ClC1=C(Cl)[C@]2(Cl)[C@H]3[C@H]([C@@H]4C=C[C@H]3C4)[C@@]1(Cl)C2(Cl)Cl`, for which the Potency entry was “inactive”.

`COc1ccc(/C(=C/C(=O)N2CCOCC2)c2ccc(Cl)cc2)cc1OC`: the “viability change, negative = cytotoxic” value is -3.16% (inactive). Still for that read-out and setting: the result for `O=NN1CCN(N=O)CC1` reads 6.11% (inactive); that for `C[N+](C)(C)CC1CO1` (stereo not given), -0.498% (inactive); that for `CCCCCCCCCC(=O)O[C@H]1CC[C@H]2[C@@H]3CCC4=CC(=O)CC[C@@H]4[C@H]3CC[C@]12C`, 1.26% [at 42.5 µM] (inactive). Same read-out and setting: the result for `Clc1c(Cl)c(Cl)c(Cl)c(Cl)c1Cl` reads 2.46% [at 8.39 µM] (inactive). `CC(C)Nc1ccc(Nc2ccccc2)cc1`: the Potency was 50.8 µM (active).

For `Cc1cc(C)cc(OP(=O)(Oc2cc(C)cc(C)c2)Oc2cc(C)cc(C)c2)c1`, the “viability change, negative = cytotoxic” value is -22.5% (inactive). As to `COC(=O)c1ccccc1C(=O)OC`, the Potency result was “inactive”. Consider `O=C(O)C(F)(F)C(F)(F)C(F)(F)C(F)(F)C(F)(F)C(F)(F)F`, for which the “viability change, negative = cytotoxic” value was 6.64% (inactive). With `CC(NC(C)(C)C)C(=O)c1cccc(Cl)c1` (stereo not given), the Potency entry is “inactive”. For `O=c1ccc(=O)[nH][nH]1`, the “viability change, negative = cytotoxic” value is 6.22% (inactive). Take `OCCCl`: the “viability change, negative = cytotoxic” value was -0.0769% (inactive). For the compound `C(=NC1CCCCC1)=NC1CCCCC1`, the Potency entry was “inactive”. With `O=[N+]([O-])c1ccccc1`, the Potency result was “inactive”.

As for `O=C=Nc1ccc(Cl)cc1`, the “viability change, negative = cytotoxic” value was 0.207% (inactive).

On to `CCC(C)c1ccc(O)cc1` (stereo not given), for which the Potency entry is “inactive”. As to `CCOP(=S)(OCC)SCSCC`, the “viability change, negative = cytotoxic” value is -5.32% (inactive). `Clc1ccc(C2(Cn3cncn3)CC(Br)CO2)c(Cl)c1` (stereo not given): the “viability change, negative = cytotoxic” value is -7.27% (inactive).

On to `CSC1=N[C@@](C)(c2ccccc2)C(=O)N1Nc1ccccc1`, for which the “viability change, negative = cytotoxic” value is -11.8% (inactive).

Take `O=C1C(Cl)=C(Cl)C(=O)c2ccccc21`: the “viability change, negative = cytotoxic” value is -16.5% (inactive). Same read-out and setting: the result for `CNC(=O)N(C)c1nc2ccccc2s1` reads 5.64% (inactive).
